G9a inh-1 = blocks human histone lysine methyltransferase G9a. Q96KQ7. G9a H3K9 monomethylation, AlphaScreen, 2 h. Potency, µM (titrated, usually from 102 µM), hits mostly inhibitors. 350,000 compounds, 8.8% hits; further: nearly all actives have a fitted effect of over 75% in size
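Readings reflect AlphaScreen signal from monomethyl-H3K9 antibody detection. HMT at 20 nM; substrate b-H3K9 500 nM; cofactor SAM 20 uM; 2 h RT reaction; compounds tested as titrations in qHTS with 15 min preincubation.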
BAZ2B block = blocks human BAZ2B; 360,000 compounds, 4.4% hits; AlphaScreen BAZ2B-H3K14Ac peptide displacement; Potency, µM (titrated, usually from 114 µM), most hits filed as inhibitors; AID 504333; further: nearly all actives have a fitted effect of over 60% in size
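BAZ2B (50 nM) with biotin-H3(5-23)K14Ac peptide (50 nM) in PBS pH 7.4, 0.01% Tween-20, preformed 30 min, then compound 30 min at room temperature; top concentration 110uM. AlphaScreen streptavidin donor/nickel chelate acceptor beads (10 ug/mL final), 20 min dark, signal read.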
PI5P4K alpha inh = blocks human PI5P4K alpha kinase activity; AID 652105; P48426; 330,000 compounds, 1.2% hits; PI5P4Kalpha enzyme, ADP-Glo luminescence, 60 min; hits give low values; max response, %; active means max response of -50% or lower; inconclusive means between -30% and -50%; inactive means -30% or higher; further: value at the top dose of about 77 µM
Target sequence (P48426 whole entry, looked up): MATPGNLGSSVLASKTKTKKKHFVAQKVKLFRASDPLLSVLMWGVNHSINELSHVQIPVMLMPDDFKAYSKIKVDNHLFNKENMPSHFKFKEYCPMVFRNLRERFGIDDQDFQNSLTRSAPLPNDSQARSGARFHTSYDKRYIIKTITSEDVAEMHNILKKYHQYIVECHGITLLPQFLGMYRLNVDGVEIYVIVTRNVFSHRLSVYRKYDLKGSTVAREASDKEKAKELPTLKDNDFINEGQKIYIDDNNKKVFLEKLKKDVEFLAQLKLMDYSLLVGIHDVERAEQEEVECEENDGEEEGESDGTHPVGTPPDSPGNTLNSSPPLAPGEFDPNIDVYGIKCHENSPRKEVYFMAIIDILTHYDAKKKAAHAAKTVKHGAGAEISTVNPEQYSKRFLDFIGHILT
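Quantitative HTS of the MLSMR library against PI5P4Kalpha with substrate. ATP added last at 5 microM final; room temperature, 60 minutes. Remaining ATP depleted, ADP converted and read as luminescence.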
JMJD2A Tudor inh = blocks the human JMJD2A Tudor domain | O75164 | AlphaScreen JMJD2A-Tudor / H3K4me3 peptide binding | Potency, µM (titrated, usually from 114 µM), hits mostly inhibitors | 390,000 compounds, 4.4% hits | AID 504339; further: nearly all actives have a fitted effect of over 50% in size
PLK1 PBD inh = inhibitors of human PLK1 polo-box domain binding; Plk1 PBD binding of FITC phosphopeptide, fluorescence polarization; P53350; 360,000 compounds, 2.8% hits; Potency, µM, actives largely listed as inhibitors; further: series mostly up to about 57 µM; nearly all actives have a fitted effect of over 65% in size
HP1b binding inh = inhibitors of HP1-beta chromodomain binding to methylated histone tails; P83916; AlphaScreen HP1-beta / biotin-H3K9me3 peptide binding; Potency, µM (top dose mostly 114 µM), usual class: inhibitors; 390,000 compounds, 0.56% hits; AID 540317; further: nearly all actives have a fitted effect of over 70% in size
Target sequence (P83916 whole entry, looked up): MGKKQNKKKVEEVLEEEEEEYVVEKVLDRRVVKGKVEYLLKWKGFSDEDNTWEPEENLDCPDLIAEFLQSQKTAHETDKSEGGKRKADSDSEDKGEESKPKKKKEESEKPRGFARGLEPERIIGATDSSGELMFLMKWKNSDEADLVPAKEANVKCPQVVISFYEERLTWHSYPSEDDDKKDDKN
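HP1-beta protein (50 nM final) preincubated 30 min at room temperature with biotinylated H3(1-18)K9me3 peptide (50 nM) in PBS pH 7.4, 0.01% Tween-20, then compound added for 30 min. AlphaScreen streptavidin donor/nickel chelate acceptor beads (10 ug/mL final), 30 min dark, luminescence read.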
JMJD2E confirm = JMJD2E (human) demethylase inhibition, confirmation; shares compounds with JMJD2A Tudor inh; Recombinant JMJD2E, FDH-coupled NADH fluorescence (FDH is formaldehyde dehydrogenase); Potency, µM (titrated, usually from 56.8 µM), hits mostly inhibitors; 140 compounds, 93% hits; AID 2677
FDH counter = blocks Pseudomonas putida formaldehyde dehydrogenase, flagging JMJD2E artifacts | Potency, µM (series often up to 56.7 µM), actives largely listed as inhibitors | 140 compounds, 10% hits | FDH enzyme assay, NADH fluorescence kinetic | shares compounds with JMJD2A Tudor inh
G9a inh-2 = inhibits human G9a histone lysine methyltransferase, hit confirmation; shares compounds with JMJD2A Tudor inh; G9a H3K9 monomethylation, AlphaScreen, 2 h; Potency, µM, usual class: inhibitors; 370 compounds, 89% hits; AID 588344; further: nearly all actives have a fitted effect of over 65% in size
Numbers stand for hits; – = inactive; ? = inconclusive; · = no result given; ! = not confirmed by another sample; [ ] = remark or other dose. This is a sample that favours compounds with a hit; in the whole collection about 12% have one here. Unless noted, the call rests on the fitted dose curve; in most records, active means well fitted curve in the direction sought with a large enough effect; inconclusive means small, poorly fitted or top-dose-only effect, or another doubt; inactive means no such curve, though single readings can be large; an effect the other way counts as inactive or inconclusive.

SMILES	G9a inh-1	BAZ2B block	PI5P4K alpha inh	JMJD2A Tudor inh	PLK1 PBD inh	HP1b binding inh	G9a inh-2	others
O=C(CNC(=O)OCc1ccccc1)Nc1ccc(F)cc1	?	–	–	?	–	–	?
CCOc1c(Cl)cc(CNc2ccc(N3CCCC3)cc2)cc1OC	2.8µM	20µM	–	14µM	?	45µM	6.3
Cc1ccc(N2C(=O)CC(Sc3ncn[nH]3)C2=O)cc1C (configuration not stated)	2µM	?	–	10µM	29.9µM	–	·	JMJD2E confirm=7.08µM;FDH counter=0.224µM
CCN(CC)C(=O)C1CCN(Cc2cccc(OCc3ccccc3)c2)CC1	2.82µM	35.5µM	–	50.1µM	–	56.2µM	28.3
O=C(Nc1ccc2c(c1)OCCO2)c1c(F)cccc1F	–	–	·	–	–	–	·
Cc1ccc(NC(=O)CN(C)Cc2c(O)ccc3ccccc23)cc1	1.41µM	–	?	79.4µM	3.77µM	–	0.632
Cc1ccccc1OCc1ccc(-c2nc(C#N)c(N3CCN(c4ccccc4)CC3)o2)o1	?	?	·	–	·	–	?
CN(C)c1ccc(NC(=O)C2(c3cccs3)CCOCC2)cc1	2.82µM	39.8µM	·	?	·	–	7.08
CN(C)C1=NC[C@H](Cc2ccccc2)N1CCCC1CCCC1	?	?	–	–	–	–	2.83
CCn1c(SCC(=O)N2CCCC2)nnc1-c1ccc(N)cc1	1.12µM	–	–	–[11.4 µM]	–	–	1.59
O=C(COc1ccccc1)Nc1nnc(S(=O)(=O)Nc2ccccc2)s1	?	1.41µM!	–	?	–	–	?
c1ccc(-c2ccc3c(c2)NCCN3)cc1	?	56.2µM	–	44.7µM	–	?	0.564
Cc1c(C(O)(c2ccccc2)c2ccccc2)[n+]2ccccc2n1C	·	·	·	–	·	·	·
CC(=O)Nc1ccc2nc(-c3ccncc3)[nH]c2c1	–	?	–	–	–	–	·
Cc1cccc(C(=O)NC2=NC(c3ccc(Cl)cc3)CC(=O)N2)c1 (configuration not stated)	–	–	·	–	·	–	·
COc1ccc(CCNCC(O)COc2cccc(Br)c2)cc1 (configuration not stated)	–	–	–	–	–	–	·
Cc1c(N=Nc2ccc(O)cc2)c(=O)n(-c2ccccc2)n1C	–	?	–	–	–	–	·
Oc1ccc(CN2CCCc3ccccc32)c2cccnc12	1.58µM	35.5µM	–	?	?	?	·	JMJD2E confirm=1.26µM;FDH counter=–
Cc1cccc(-n2c(C)cc(/C=C3\C(=N)N4N=C(CC(C)C)SC4=NC3=O)c2C)c1	–	–	–	–	–	–	·
O=C(CSc1nc2ccccc2n1CC(=O)N1CCCCC1)N1CCCCC1	–	–	–	–	–	–	·
O=C(O)CCc1ccc(-c2cccs2)o1	?	56.2µM	·	100µM	?	?	7.94
Cc1[nH]c2ccc3ccccc3c2c(=O)c1C/C=C/Cl	–	–	–	–	–	–	·
Cc1c(C)c2ccc(OC(C)C(=O)NCCc3c[nH]c4ccccc34)cc2oc1=O (configuration not stated)	·	–	–	?	–	–	·
CC(NS(=O)(=O)c1ccc(Cl)cc1)C(=O)OCC(=O)Nc1ccc(N(C)C)cc1 (configuration not stated)	2.51µM	?	–	?	–	–	3.99
NCCCC(N)CC(=O)NCC1NC(=O)C(CO)NC(=O)C(N)CNC(=O)C(C2CCN=C(N)N2)NC(=O)/C(=C/NC(N)=O)NC1=O (configuration not stated)	–[2.33 µM]	·	·	·	·	·	·
SMILES	G9a inh-1	BAZ2B block	PI5P4K alpha inh	JMJD2A Tudor inh	PLK1 PBD inh	HP1b binding inh	G9a inh-2	others
COc1ccc(NC(C)c2cc(Cl)ccc2O)cc1 (configuration not stated)	?	32µM	–	–[11.4 µM]	–	71µM	?
CCOC(=O)C1CCCN(CC(=O)NC2CC2)C1 (configuration not stated)	1.58µM	31.6µM	·	5.01µM	–	17.8µM	44.7
CCN(CC)c1ccc(NC(=O)c2cc(OC)cc(OC)c2)c(C)c1	2.51µM	39.8µM	–	?	–	–	3.16
NC(=O)[C@@H]1CCCNc2c(F)cc([N+](=O)[O-])cc2C(=O)N[C@@H](CO)C(=O)NCC(=O)N1	?	–	–	–	–	–	·
O=C(COC(=O)c1ccc(O)cc1O)N=c1sccn1Cc1ccccc1Cl	?	–	–	–	–	–	·
CC(C)(C)C1=Nn2c(nnc2-c2ccccn2)SC1	?	20µM	?	7.94µM	–	?	1.78
COc1ccc(OC)c(NC(=O)CSc2ccc(-c3cccs3)nn2)c1	2.8µM	–	·	?	·	–	10
CCn1cnc2cc(NCc3cccc(OC)c3O)ccc21	?	?	·	–	–	–	0.28
CCN(CC)c1ccc(NC(=O)COC(=O)c2ccc3ccccc3n2)cc1	?	50µM	–	?	–	?	6.3
CCOC(=O)c1cnc(-n2nc(C)cc2C)nc1Nc1ccc(N(C)C)cc1	0.891µM	1.78µM	–	1.12µM	–	?	1.59
Cn1c(C(=O)NCCN2CCN(Cc3ccccc3)CC2)cc2c(=O)n(C)c3ccccc3c21	–	–	–	–	?	–	·
CC1CCCCC1NC(=O)CSc1nnnn1C (configuration not stated)	–	–	–	–	–	–	·
CC1(C)CN(c2ccccc2)N(C(=O)c2ccc(C#N)cc2)C1=O	–	–	–	–	–	–	·
Clc1ccc(/C=N/Nc2ncnc3nc[nH]c23)cc1	–	–	–	–	–	–	·
C=CCn1c(-c2cc(-c3ccccc3)sc2N)n[nH]c1=S	·	–	–	–	–	–	·
O=C(O)c1cc(Cl)n[nH]c1=O	·	·	–	·	–	·	·
CCOc1ccc(CNCc2c(C(=O)O)n(Cc3ccccc3F)c3cc(OC)ccc23)cc1	–	–	·	–	·	–	·
COc1ccc(-n2c(=O)cnc3cnc(N4CCNCC4)nc32)cc1	–[12.7 µM]	·	·	·	·	·	·
Cc1ccc(OCC(=O)Nc2cccc(-c3nc4ccccc4s3)c2)cc1	2.51µM	–	·	–	·	–	11.2
COc1cc(OC)c(C(=O)CCCN2CCCC2)c(OC)c1	?	–	–	–	–	–	9.58
CCC(C)NC(=O)c1cn(CC)c2ccc(S(=O)(=O)N(C)C)cc2c1=O (configuration not stated)	–	–	–	–	–	–	·
O=C(c1cccnc1)N1CCN(Cc2ccc3c(c2)OCO3)CC1	?	50.1µM	–	6.31µM	–	?	7.1
